Results filed as inconclusive are left out. Values without a mark were called inactive. Calls of active or inactive are those of the source. Calls follow the shape of the dose curve; as a rule, active = well fitted inhibition curve with a large enough effect in the repeat runs; inconclusive = weak or mixed curves; inactive = no such curve, though single readings can be large or run the other way.
These compounds were tested against Cytochrome P450 2C9 (Homo sapiens) (UniProt P11712) (assay: Cytochrome P450 Family 2 Subfamily C Member 9 (CYP2C9) small molecule antagonists: luciferase reporter qHTS assay (AID 1671198; also: nearly all actives have a fitted effect of over 50% in size)). Conditions: P450-Glo CYP2C9 enzyme assay, luciferin luminescence; series mostly up to 115 µM; activity change, negative = inhibition: at the top concentration.
Source text: U.S. Tox21 Program National Center for Advancing Translational Sciences [NCATS] U.S. Environmental Protection Agency [EPA] National Institutes of Environmental Health Sciences [NIEHS] National Toxicology Program [NTP] U.S. Food and Drug Administration [FDA] Tox21 Assay Overview: Cytochrome P450 (CYP) enzymes are membrane-bound hemeproteins that play a key role in metabolism of drugs and xenobiotics. Evaluation of the effect of chemicals on CYP isozymes is useful to minimize the adverse drug reactions and toxicities in drug development process. Tox21 chemicals were tested for their effect on CYP enzyme activities by using P450-Glo (TM) screening systems (Promega Corporation, Madison, WI). These systems provide a luminescent method containing proluciferin substrates and are converted to luciferin products by CYP isozymes. The luciferin products formed are detected with a luciferin detection reagent, and the amount of light produced is proportional to CYP activity. P450-Glo (TM) CYP2C9 screening system (Catalog. No. V9790) was used to detect the compounds that interfere in CYP2C9 activity.
Tox21 Assay Protocol Summary: Two ul of enzyme-substrate mix was dispensed into medium binding white/solid 1536-well plates (Greiner Bio-One North America Inc., Monroe, NC) using a BioRaptr Flying Reagent Dispenser (FRD, Beckman Coulter, Brea, CA). […] The assay plates were incubated at room temperature for 10 min. Then 2 ul of NADPH regeneration solution was added to each well of the assay plates using an FRD and incubated at 37C for 1 h. The reaction was stopped by adding 4 ul of detection reagent using an FRD and after 20 min incubation at room temperature the luminescence signal was measured using a ViewLux plate reader (Perkin Elmer, Shelton, CT). Data were expressed as relative luminescence units.
% is scaled to controls: 0 for no effect and ±100 for the full control effect; potency is read from the fitted curve at half-maximal effect.

Chain of Cytochrome P450 2C9 (Homo sapiens) (P11712 whole entry, looked up): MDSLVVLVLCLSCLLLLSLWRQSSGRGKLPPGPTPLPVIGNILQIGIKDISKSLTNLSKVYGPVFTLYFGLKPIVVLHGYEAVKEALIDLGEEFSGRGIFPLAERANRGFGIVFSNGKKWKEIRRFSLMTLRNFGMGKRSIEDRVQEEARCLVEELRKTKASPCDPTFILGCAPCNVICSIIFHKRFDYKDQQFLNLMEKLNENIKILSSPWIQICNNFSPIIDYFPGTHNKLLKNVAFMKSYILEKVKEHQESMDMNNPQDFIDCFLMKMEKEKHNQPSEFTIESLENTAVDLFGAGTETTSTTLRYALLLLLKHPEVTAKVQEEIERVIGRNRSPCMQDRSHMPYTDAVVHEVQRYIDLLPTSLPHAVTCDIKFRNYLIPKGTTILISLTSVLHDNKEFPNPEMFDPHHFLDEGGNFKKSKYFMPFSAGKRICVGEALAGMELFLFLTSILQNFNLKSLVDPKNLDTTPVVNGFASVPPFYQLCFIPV

SMILES | Potency | activity change, negative = inhibition
O=c1oc2ccccc2c(O)c1C1CCCc2ccccc21 (stereo not given) | 3.99 µM (active) | –
CC(C)[N+](=O)[O-] | – | -16.7%
CN1CCC(N(Cc2ccccc2)c2ccccc2)CC1 | – | -19% [at 53 µM]
CCOP(=O)(N=C1SCCS1)OCC | – | -15.6%
O=C1OC(CCN2CCCCC2)OC1(c1ccccc1)c1ccccc1 (stereo not given) | 15.5 µM (active) | –
C#C[C@]1(O)C=C[C@H]2[C@@H]3CCC4=CC(=O)CC[C@@H]4[C@H]3CC[C@@]21CC | 4.9 µM (active) | –
CSc1ccc(C(=O)C(C)(C)N2CCOCC2)cc1 | 20 µM (active) | –
O=C(O)c1ccc2[nH]cc(CCCCN3CC=C(c4ccccc4)CC3)c2c1 | – | -9.24% [at 53 µM]
CN1CCC(O)(c2ccc(F)cc2)C(C(=O)c2ccc(F)cc2)C1 (stereo not given) | – | -7.16% [at 53 µM]
COP(N)(=S)Oc1ccccc1C(=O)OC(C)C (stereo not given) | 6.33 µM (active) | –
CCCSC(=O)Cl | – | -0.587%
OC(Cn1cncn1)(c1ccc(F)cc1)c1ccccc1F (stereo not given) | 0.796 µM (active) | –
COP(=S)(OC)Oc1c(Cl)cc(C)cc1Cl | 8.94 µM (active) | –
O=C(Oc1ccc(Br)cc1)N1CCN2CCC1CC2 | – | -15.4%
CCN(CC)CCOC(=O)C(C)(c1ccccc1)c1ccccc1 | 12.3 µM (active) | –
CC(CC(C#N)(c1ccccc1)c1ccccc1)N(C)C (stereo not given) | – | -16.1%
CCCSC(=O)N(CCC)CCC | – | -12.8%
CNC(=O)Oc1c(C(C)(C)C)cc(C)cc1C(C)(C)C | 6.33 µM (active) | –
CCCSP(=S)(OCC)Oc1ccc(Cl)cc1Cl (stereo not given) | 2 µM (active) | –
Fc1ccc(C2(Cn3cncn3)OC2c2ccccc2Cl)cc1 (stereo not given) | 5.64 µM (active) | –

SMILES | Potency | activity change, negative = inhibition
ClCC(Cl)(Cl)Cl | – | -0.147%
ClCCOCOCCCl | – | -0.328%
CCOP(=S)(OCC)Oc1cc(-c2ccccc2)on1 | 0.502 µM (active) | –
CC(C)(C)OC(=O)c1ncn2c1[C@@H]1CCCN1C(=O)c1c(Br)cccc1-2 | 7.76 µM (active) | –
N#Cc1c(Cl)cccc1Cl | – | -20.7%
N#CC(CCc1ccc(Cl)cc1)(Cn1cncn1)c1ccccc1 (stereo not given) | 2.24 µM (active) | –
CC(=O)CC(c1ccc(Cl)cc1)c1c(O)c2ccccc2oc1=O (stereo not given) | 11.8 µM (active) | –
COCC(=O)N(c1c(C)cccc1C)N1CCOC1=O | – | -0.459%
O=CNC(N1CCN(C(NC=O)C(Cl)(Cl)Cl)CC1)C(Cl)(Cl)Cl (stereo not given) | 35.6 µM (active) | –
CCOP(=S)(OCC)SCSP(=S)(OCC)OCC | 0.796 µM (active) | –
CCN(CC)c1nc(C)cc(OP(=S)(OC)OC)n1 | 22.4 µM (active) | –
ClC(Cl)(Cl)C(Cl)(Cl)Cl | – | 2.39%
COc1cc(OC)nc(Oc2cccc(Oc3nc(OC)cc(OC)n3)c2C(=O)O)n1 | – | -1.34%
CCC#N | – | -5.73%
C=C(C)CN(CC)c1c([N+](=O)[O-])cc(C(F)(F)F)cc1[N+](=O)[O-] | 31.7 µM (active) | –
CCCCOC(=O)[C@@H](C)Oc1ccc(Oc2ccc(C#N)cc2F)cc1 | 7.92 µM (active) | –
COC(=O)C(C)Oc1ccc(Oc2ccc(Cl)cc2Cl)cc1 (stereo not given) | 31.7 µM (active) | –
O=C(Nc1ccccc1)c1ccccc1I | 39.9 µM (active) | –
C[C@@H]1CN(C2CCC(C#N)(c3ccc(F)cc3)CC2)CC[C@]1(C(=O)O)c1ccccc1 (stereo not given in full) | – | -13.8% [at 53 µM]
CC(Cl)(Cl)[N+](=O)[O-] | – | 5.06%
